About 7,900 targets were measured; listed, in parts, are those with a hit and a random draw of the rest. About 0.6% of all pairs of compound and target were hits.
How the values were obtained:
Test in all cases: log2 fold change, soluble protein after heating vs DMSO (PISA); higher = thermal stabilisation; K562 cells, 10 uM, 30 min; active = over 0.2 and 3.5 SD of the protein, either way, in both replicates (recomputed)
[1] = compound: C1COCCN1CCN2C3=CC=CC=C3N=C2NC(=O)C4=CC(=CC=C4)[N+](=O)[O-] [IRAK-1-4 Inhibitor I]
How it was run: (§1)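 Thermal stability values are relative to control samples and come from duplicates. They are expressed as log2 fold changes. For measurement, K562 cells (2×10^6 cells/mL) received 10 μM compound for 30 min, and aliquots were heated for 3 min over 48°C-58°C, pooled, and extracted at 4°C in PBS with 0.5% NP-40. Soluble protein, the supernatant after 21,000xg for 90 min, was quantified by TMTpro 16plex LC-MS/MS with equalised channel sums.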

[2] = compound: C=CC(=O)N1CCC[C@@H](n2nc(-c3ccc(Oc4ccccc4)cc3)c3c(N)ncnc32)C1 [ibrutinib]
How it was run: as §1

[3] = compound: CC(=O)c1cnc2ccc(-c3cc(Cl)c(O)c(Cl)c3)nc2c1N[C@H]1CC[C@H](CN(C)C)CC1
How it was run: as §1

[4] = compound: CC(C)(C)Cn1c(N)nc2ccc(-c3[nH]c(C(C)(C)C)nc3-c3ccc(F)cc3)nc21 [ralimetinib]
How it was run: as §1

[5] = compound: CC(C)(O)CC(=O)NCCn1ccc2ncnc(Nc3ccc(Oc4cccc(C(F)(F)F)c4)c(Cl)c3)c21
How it was run: as §1

[6] = compound: CC(C)C1=C2N=C(C=C(N2N=C1)NCC3=CC=CC=C3)NCCCCCCN
How it was run: as §1

[7] = compound: CC(C)C[C@@H](C=O)NC(=O)[C@H](CC(C)C)NC(=O)[C@H](CC(C)C)NC(=O)OCc1ccccc1
How it was run: as §1

[8] = compound: CC(C)N(C[C@H]1O[C@@H](n2cnc3c(N)ncnc32)[C@H](O)[C@@H]1O)[C@H]1C[C@@H](CCc2nc3cc(C(C)(C)C)ccc3[nH]2)C1 [pinometostat]
How it was run: as §1

[9] = compound: CC1=C(C(CC(=O)N1)C2=CC=C(C=C2)C(F)(F)F)C(=O)NC3=C(C=C4C(=C3)C=NN4)F
How it was run: as §1

[10] = compound: CC1=C(C2=C(C=C1)C(=O)C3=CC=CC=C3N2CCCN)C
How it was run: as §1

Measured: log2 fold change

SURF2 (UniProt Q15527)
inactive: [1] 0.071 | [2] 0.004 | [3] -0.043 | [4] -0.117 | [5] -0.014 | [6] 0.131 | [7] 0.022 | [8] 0.01 | [9] -0.036
active: [10] -0.238

TLK2 isoform 2 (UniProt Q86UE8)
inactive: [1] 0.035 | [2] -0.011 | [3] -0.144 | [4] -0.003 | [5] -0.077 | [6] 0.011 | [7] 0.025 | [8] -0.004 | [9] -0.015
active: [10] 0.282

SPINDOC (UniProt Q9BUA3)
inactive: [1] 0.029 | [2] 0.089 | [3] 0.017 | [4] 0.084 | [5] -0.01 | [6] 0.103 | [7] 0 | [8] 0.075 | [9] 0.093 | [10] -0.24

TM9SF4 (UniProt Q92544)
inactive: [1] -0.006 | [2] 0.008 | [3] -0.016 | [4] 0.031 | [5] -0.006 | [6] -0.033 | [7] 0.029 | [8] 0.016 | [9] -0.015 | [10] 0.077

SP1 (UniProt P08047)
active: [10] -0.312
inactive: [1] 0.013 | [2] 0.024 | [3] 0.029 | [4] -0.049 | [5] -0.031 | [6] -0.05 | [7] 0.064 | [8] 0.04 | [9] 0.043

TFRC (UniProt P02786)
inactive: [1] 0.058 | [2] 0.026 | [3] -0.023 | [4] -0.005 | [5] 0.001 | [6] -0.032 | [7] -0.005 | [8] -0.02 | [9] 0.001 | [10] -0.03

SYMPK (UniProt Q92797)
inactive: [1] -0.029 | [2] -0.087 | [3] -0.057 | [4] 0.099 | [5] -0.296 | [6] -0.026 | [7] -0.061 | [8] -0.115 | [9] 0.078 | [10] -0.033

TBCD (UniProt Q9BTW9)
Sequence of UniProt Q9BTW9 (Q9BTW9 whole entry, looked up): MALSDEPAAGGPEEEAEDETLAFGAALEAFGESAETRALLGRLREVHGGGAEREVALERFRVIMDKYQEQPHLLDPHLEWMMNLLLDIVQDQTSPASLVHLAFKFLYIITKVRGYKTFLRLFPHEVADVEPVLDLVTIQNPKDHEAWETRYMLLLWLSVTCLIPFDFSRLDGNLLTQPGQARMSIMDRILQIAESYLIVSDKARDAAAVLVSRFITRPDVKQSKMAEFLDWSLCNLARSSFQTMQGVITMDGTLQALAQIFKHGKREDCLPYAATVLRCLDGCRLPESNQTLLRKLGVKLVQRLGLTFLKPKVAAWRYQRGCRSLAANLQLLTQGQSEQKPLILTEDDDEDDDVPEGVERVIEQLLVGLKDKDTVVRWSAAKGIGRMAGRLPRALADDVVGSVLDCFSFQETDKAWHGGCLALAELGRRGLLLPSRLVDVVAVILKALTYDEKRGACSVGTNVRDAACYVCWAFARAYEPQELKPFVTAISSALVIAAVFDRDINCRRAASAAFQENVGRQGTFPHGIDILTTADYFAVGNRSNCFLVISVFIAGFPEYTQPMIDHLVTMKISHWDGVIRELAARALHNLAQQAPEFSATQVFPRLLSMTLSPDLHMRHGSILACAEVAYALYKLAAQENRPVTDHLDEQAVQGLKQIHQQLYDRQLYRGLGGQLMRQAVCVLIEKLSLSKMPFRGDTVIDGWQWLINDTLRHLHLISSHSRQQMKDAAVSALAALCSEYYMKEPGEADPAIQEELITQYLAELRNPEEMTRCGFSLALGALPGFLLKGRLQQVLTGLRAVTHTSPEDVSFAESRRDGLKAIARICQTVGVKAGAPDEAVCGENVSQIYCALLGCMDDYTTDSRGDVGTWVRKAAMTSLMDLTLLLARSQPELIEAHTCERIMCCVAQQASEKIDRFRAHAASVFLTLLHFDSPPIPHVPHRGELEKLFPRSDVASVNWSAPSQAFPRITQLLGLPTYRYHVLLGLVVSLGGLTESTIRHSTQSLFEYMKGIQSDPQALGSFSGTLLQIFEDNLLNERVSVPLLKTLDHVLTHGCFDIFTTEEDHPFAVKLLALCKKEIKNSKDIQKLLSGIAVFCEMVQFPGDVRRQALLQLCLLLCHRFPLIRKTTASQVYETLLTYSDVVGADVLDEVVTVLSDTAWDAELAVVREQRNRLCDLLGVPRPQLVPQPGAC
inactive: [1] 0.019 | [2] -0.019 | [3] -0.004 | [4] 0.01 | [5] -0.034 | [6] -0.083 | [7] 0.01 | [8] -0.061 | [9] 0.068 | [10] -0.086

STRN (UniProt O43815)
inactive: [1] 0.029 | [2] 0.073 | [3] -0.046 | [4] 0.13 | [5] -0.023 | [6] 0.03 | [7] -0.066 | [8] -0.002 | [9] -0.037 | [10] 0

STARD9 (UniProt Q9P2P6)
inactive: [1] -0.121 | [2] 0.161 | [3] 0.091 | [4] 0.068 | [5] -0.156 | [6] -0.066 | [7] 0.085 | [8] 0.083 | [9] -0.053 | [10] -0.07

SLIRP (UniProt Q9GZT3)
active: [7] 0.393
inactive: [1] 0.004 | [2] 0.035 | [3] -0.192 | [4] -0.027 | [5] -0.239 | [6] -0.02 | [8] -0.016 | [9] 0.088 | [10] -0.342

SLC7A6 (UniProt Q92536)
Sequence of UniProt Q92536 (Q92536 whole entry, looked up): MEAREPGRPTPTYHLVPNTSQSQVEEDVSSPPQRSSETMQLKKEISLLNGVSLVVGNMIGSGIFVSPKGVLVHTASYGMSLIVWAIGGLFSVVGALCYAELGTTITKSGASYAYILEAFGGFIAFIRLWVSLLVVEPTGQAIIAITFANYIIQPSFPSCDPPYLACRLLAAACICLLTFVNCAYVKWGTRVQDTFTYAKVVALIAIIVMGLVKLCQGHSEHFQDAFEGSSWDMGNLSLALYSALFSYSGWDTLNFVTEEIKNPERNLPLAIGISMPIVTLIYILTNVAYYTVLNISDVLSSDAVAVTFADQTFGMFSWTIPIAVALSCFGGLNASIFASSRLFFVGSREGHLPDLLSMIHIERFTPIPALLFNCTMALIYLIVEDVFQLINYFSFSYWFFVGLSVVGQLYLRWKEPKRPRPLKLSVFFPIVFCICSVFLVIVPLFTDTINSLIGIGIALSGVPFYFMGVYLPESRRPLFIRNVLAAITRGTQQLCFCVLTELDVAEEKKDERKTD
inactive: [1] -0.03 | [2] -0.032 | [3] -0.037 | [4] -0.02 | [5] -0.301 | [6] 0.142 | [7] 0.006 | [8] -0.068 | [9] 0.025 | [10] -0.02

STK26 (UniProt Q9P289)
active: [2] -0.272 | [3] -0.344
inactive: [1] 0.03 | [4] -0.022 | [5] -0.081 | [6] -0.071 | [7] 0.03 | [8] -0.019 | [9] 0.022 | [10] -0.07

TIMM44 (UniProt O43615)
Sequence of UniProt O43615 (O43615 whole entry, looked up): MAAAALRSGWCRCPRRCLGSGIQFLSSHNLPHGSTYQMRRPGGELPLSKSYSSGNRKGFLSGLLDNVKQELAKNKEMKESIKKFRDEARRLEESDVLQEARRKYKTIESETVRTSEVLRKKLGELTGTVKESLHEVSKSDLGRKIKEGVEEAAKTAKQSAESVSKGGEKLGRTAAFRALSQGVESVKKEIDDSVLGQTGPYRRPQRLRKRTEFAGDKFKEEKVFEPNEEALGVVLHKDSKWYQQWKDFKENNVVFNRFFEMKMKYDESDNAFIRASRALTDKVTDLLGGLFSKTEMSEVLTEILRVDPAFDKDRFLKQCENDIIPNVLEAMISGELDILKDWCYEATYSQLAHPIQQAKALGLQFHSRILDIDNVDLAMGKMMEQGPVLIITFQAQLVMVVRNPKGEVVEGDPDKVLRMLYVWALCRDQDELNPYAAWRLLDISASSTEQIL
active: [6] -0.399
inactive: [1] 0.066 | [2] -0.061 | [3] -0.065 | [4] -0.039 | [5] -0.171 | [7] 0.006 | [8] -0.004 | [9] 0.028 | [10] 0.022

SPPL2B (UniProt Q8TCT7)
inactive: [1] -0.004 | [2] 0.013 | [3] -0.039 | [4] 0.041 | [5] 0.179 | [6] -0.086 | [7] 0.101 | [8] -0.032 | [9] 0.049 | [10] 0.02

SQSTM1 (UniProt Q13501)
inactive: [1] -0.006 | [2] 0.012 | [4] -0.026 | [5] 0.058 | [6] -0.118 | [7] 0.039 | [8] 0.048 | [9] 0.077 | [10] -0.079
active: [3] -0.298

TIMM29 (UniProt Q9BSF4)
active: [8] 0.444
inactive: [1] -0.202 | [2] 0.024 | [3] -0.014 | [4] -0.101 | [5] 0.008 | [6] 0.071 | [7] -0.031 | [9] -0.004 | [10] -0.052

TEX264 (UniProt Q9Y6I9)
inactive: [1] -0.011 | [2] -0.049 | [3] -0.022 | [4] 0 | [5] 0.19 | [6] -0.148 | [7] -0.035 | [8] -0.005 | [9] -0.155 | [10] 0.091

TIMM21 (UniProt Q9BVV7)
Sequence of UniProt Q9BVV7 (Q9BVV7 whole entry, looked up): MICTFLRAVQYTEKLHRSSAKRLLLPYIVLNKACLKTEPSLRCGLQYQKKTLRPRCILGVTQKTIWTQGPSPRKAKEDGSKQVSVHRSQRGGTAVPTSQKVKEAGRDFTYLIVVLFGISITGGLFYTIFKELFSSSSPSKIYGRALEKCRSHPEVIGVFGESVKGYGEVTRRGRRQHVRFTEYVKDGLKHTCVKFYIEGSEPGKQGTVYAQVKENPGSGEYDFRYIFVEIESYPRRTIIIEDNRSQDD
inactive: [1] -0.009 | [2] -0.02 | [3] -0.026 | [4] -0.01 | [5] 0.011 | [6] -0.169 | [7] 0.099 | [8] -0.02 | [9] -0.013 | [10] 0.063

SLC25A39 (UniProt Q9BZJ4)
active: [6] -0.673
inactive: [1] 0.037 | [2] 0.032 | [3] 0.068 | [4] -0.035 | [5] -0.112 | [7] 0.035 | [8] 0.294 | [9] -0.129 | [10] -0.11

SLC7A6OS (UniProt Q96CW6)
inactive: [1] 0.018 | [2] -0.027 | [3] 0.046 | [4] 0.134 | [5] -0.032 | [6] 0.045 | [7] -0.019 | [9] 0.014 | [10] -0.199
active: [8] 0.273

SMARCAD1 isoform 2 (UniProt Q9H4L7)
inactive: [1] -0.031 | [2] -0.016 | [3] 0.014 | [4] -0.009 | [5] -0.201 | [6] -0.2 | [7] 0.029 | [8] -0.003 | [9] -0.007 | [10] 0.144

SPIRE1 (UniProt Q08AE8)
Sequence of UniProt Q08AE8 (Q08AE8 whole entry, looked up): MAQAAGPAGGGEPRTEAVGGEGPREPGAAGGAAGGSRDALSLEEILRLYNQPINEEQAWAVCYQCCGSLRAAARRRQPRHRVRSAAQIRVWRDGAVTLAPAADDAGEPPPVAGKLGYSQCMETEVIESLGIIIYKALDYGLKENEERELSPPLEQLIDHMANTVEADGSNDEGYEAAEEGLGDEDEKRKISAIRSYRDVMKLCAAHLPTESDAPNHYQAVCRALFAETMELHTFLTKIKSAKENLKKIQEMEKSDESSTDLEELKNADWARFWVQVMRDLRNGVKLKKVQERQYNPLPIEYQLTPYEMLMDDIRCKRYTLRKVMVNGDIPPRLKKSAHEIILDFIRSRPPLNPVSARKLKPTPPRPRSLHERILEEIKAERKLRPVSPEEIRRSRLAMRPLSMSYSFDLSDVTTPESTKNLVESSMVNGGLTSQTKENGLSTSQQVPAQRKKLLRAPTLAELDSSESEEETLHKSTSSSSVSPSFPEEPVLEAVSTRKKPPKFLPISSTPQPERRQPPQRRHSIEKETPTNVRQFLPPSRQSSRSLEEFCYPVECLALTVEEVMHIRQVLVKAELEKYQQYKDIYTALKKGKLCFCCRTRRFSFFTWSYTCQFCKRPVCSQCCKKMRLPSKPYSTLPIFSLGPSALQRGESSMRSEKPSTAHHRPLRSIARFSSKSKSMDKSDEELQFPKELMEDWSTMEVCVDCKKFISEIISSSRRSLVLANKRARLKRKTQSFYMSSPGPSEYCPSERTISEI
inactive: [1] -0.065 | [2] 0.032 | [3] 0 | [4] 0.008 | [5] 0.073 | [6] 0.181 | [7] 0.09 | [8] -0.006 | [9] -0.036 | [10] 0.029

SRSF11 (UniProt Q05519)
inactive: [1] -0.116 | [2] -0.014 | [4] 0.01 | [5] -0.049 | [6] -0.255 | [7] -0.005 | [8] -0.016 | [9] -0.011 | [10] 0.026
active: [3] -0.416

SNX5 (UniProt Q9Y5X3)
active: [5] -0.304
inactive: [1] 0.042 | [2] 0.019 | [3] -0.167 | [4] -0.038 | [6] -0.224 | [7] 0.005 | [8] 0.027 | [9] 0.018 | [10] -0.026

SRI (UniProt P30626)
inactive: [1] -0.017 | [2] -0.032 | [3] -0.014 | [4] -0.039 | [5] -0.108 | [6] 0.026 | [7] -0.048 | [8] -0.036 | [9] 0.069 | [10] 0.201

SRPRA (UniProt P08240)
Sequence of UniProt P08240 (P08240 whole entry, looked up): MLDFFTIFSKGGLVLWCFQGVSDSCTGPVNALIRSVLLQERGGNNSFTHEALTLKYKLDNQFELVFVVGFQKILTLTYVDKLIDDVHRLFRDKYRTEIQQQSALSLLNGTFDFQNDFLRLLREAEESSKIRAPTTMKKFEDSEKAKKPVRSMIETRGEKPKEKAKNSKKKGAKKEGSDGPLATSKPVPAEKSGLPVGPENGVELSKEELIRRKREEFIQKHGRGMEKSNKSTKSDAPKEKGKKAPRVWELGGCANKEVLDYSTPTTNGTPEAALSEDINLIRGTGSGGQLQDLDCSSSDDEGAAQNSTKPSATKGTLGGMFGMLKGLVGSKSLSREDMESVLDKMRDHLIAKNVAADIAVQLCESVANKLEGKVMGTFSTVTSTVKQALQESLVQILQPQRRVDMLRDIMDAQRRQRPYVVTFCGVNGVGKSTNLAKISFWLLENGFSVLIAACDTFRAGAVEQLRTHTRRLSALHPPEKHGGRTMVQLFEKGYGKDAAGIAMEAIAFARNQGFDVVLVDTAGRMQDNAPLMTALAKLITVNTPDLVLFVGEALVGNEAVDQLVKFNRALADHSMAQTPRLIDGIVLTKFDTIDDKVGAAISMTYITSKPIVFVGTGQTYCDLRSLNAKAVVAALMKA
inactive: [1] -0.024 | [2] 0.015 | [3] -0.028 | [4] -0.002 | [5] -0.058 | [6] 0.021 | [7] -0.006 | [8] -0.001 | [9] -0.033
active: [10] 0.269

STXBP5 (UniProt Q5T5C0)
Sequence of UniProt Q5T5C0 (Q5T5C0 whole entry, looked up): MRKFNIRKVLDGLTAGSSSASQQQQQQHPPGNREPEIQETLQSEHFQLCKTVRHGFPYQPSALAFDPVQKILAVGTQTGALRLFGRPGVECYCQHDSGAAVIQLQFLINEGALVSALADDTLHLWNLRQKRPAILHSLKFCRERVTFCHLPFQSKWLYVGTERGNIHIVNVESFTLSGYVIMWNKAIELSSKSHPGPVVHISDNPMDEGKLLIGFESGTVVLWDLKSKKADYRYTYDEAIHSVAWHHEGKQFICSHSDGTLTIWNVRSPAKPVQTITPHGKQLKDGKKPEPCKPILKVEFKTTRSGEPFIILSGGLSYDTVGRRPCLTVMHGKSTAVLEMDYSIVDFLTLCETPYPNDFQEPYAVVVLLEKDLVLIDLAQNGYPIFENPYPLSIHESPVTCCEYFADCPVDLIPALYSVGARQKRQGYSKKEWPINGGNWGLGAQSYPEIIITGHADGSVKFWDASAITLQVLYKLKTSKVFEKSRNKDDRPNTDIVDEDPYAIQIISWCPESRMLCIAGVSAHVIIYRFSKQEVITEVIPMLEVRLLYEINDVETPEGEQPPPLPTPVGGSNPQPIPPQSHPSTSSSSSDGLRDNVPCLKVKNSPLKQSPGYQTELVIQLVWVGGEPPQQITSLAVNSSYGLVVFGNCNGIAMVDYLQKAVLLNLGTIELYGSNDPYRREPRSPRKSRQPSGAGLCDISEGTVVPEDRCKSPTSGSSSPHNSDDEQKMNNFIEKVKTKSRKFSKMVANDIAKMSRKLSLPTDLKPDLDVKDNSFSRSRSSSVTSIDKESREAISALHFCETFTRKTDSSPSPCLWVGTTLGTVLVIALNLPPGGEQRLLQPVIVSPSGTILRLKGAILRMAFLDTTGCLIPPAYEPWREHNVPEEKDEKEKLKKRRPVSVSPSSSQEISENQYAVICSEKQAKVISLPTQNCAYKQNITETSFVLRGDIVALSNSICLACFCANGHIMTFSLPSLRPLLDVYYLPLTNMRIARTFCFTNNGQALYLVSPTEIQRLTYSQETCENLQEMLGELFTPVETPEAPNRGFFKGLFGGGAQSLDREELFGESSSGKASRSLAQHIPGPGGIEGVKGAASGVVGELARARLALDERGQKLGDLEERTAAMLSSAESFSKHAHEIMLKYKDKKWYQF
inactive: [1] -0.025 | [2] -0.037 | [3] -0.073 | [4] 0.029 | [5] -0.038 | [6] -0.107 | [7] -0.049 | [8] 0.025 | [9] 0.018 | [10] 0.048

SNX11 (UniProt Q9Y5W9)
inactive: [1] 0.069 | [2] 0.13 | [3] -0.062 | [4] -0.001 | [5] 0.085 | [6] -0.218 | [7] 0.043 | [8] -0.067 | [9] 0.134 | [10] -0.101

SLC30A7 (UniProt Q8NEW0)
inactive: [1] 0.035 | [2] 0.063 | [3] 0.032 | [4] -0.098 | [5] -0.075 | [6] -0.186 | [7] 0.011 | [8] -0.007 | [9] -0.058 | [10] 0.06

Source: the supplement of paper PMC10849652
